{
  "source": "PubChem BioAssay",
  "note": "Calls of active or inactive are those of the source. No rule for the calls is given here.",
  "data": [
    {"biological_target": "Pantothenate synthetase (Mycobacterium tuberculosis (strain ATCC 25618 / H37Rv)) (UniProt P9WIL5)", "sequence (P9WIL5 whole entry, looked up)": "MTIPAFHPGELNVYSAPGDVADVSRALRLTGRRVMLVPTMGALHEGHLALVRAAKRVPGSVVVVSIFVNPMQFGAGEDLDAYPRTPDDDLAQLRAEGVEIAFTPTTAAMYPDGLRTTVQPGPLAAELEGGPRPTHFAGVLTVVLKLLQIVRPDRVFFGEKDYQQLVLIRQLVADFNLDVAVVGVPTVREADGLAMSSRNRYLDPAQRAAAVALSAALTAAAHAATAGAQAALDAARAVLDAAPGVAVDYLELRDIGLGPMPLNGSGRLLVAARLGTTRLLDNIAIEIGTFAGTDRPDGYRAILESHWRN", "assay": "Recombinant Mtb pantothenate synthetase (PanC) inhibitors, coupled enzyme, confirmatory (AID 375);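 also: 0% = full reaction with vehicle and 100% = no enzyme background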", "conditions": "coupled enzyme assay; at 10 µM, stronger effect = higher value", "values": [
      {"molecule": "CCCNC(=O)C1CC(=O)N(c2ccc(OCC(=O)Nc3cc(C)cc(C)c3)cc2)C1", "note": "(stereo not given)", "inhibition": "0% (inactive)"},
      {"molecule": "Cc1noc(C)c1S(=O)(=O)N1CCN(Cc2ccc3c(c2)OCO3)CC1", "inhibition": "0% (inactive)"},
      {"molecule": "Cc1nc(-c2ccc(NC(=O)c3cccs3)cc2)cs1", "inhibition": "0% (inactive)"},
      {"molecule": "CCOC(=O)C1CCCN(CC(=O)NC2CC2)C1", "note": "(stereo not given)", "inhibition": "6% (inactive)"},
      {"molecule": "O=C(c1cn(-c2ccccc2)nc1-c1cccs1)N1CCN(c2ccccn2)CC1", "inhibition": "2% (inactive)"},
      {"molecule": "FC(F)(F)C(F)(F)C(F)(F)c1nnc2ccc(N3CCOCC3)nn12", "inhibition": "3% (inactive)"},
      {"molecule": "O=C(O)c1cccc(NC(=O)C23CC4CC(C2)CC(n2cnc(Cl)n2)(C4)C3)c1", "inhibition": "1% (inactive)"},
      {"molecule": "COc1ccc(C(=O)N2CCN(c3nc4cc(C)ccc4cc3C#N)CC2)c(OC)c1", "inhibition": "0% (inactive)"},
      {"molecule": "Cn1c(C(=O)NCCCN2CCN(c3ccc(F)cc3)CC2)cc2c(=O)n(C)c3ccccc3c21", "inhibition": "0% (inactive)"},
      {"molecule": "COc1ccc(CCNc2oc(COc3ccccc3Cl)nc2C#N)cc1OC", "inhibition": "3% (inactive)"},
      {"molecule": "O=C1CN(c2nc3ccccc3n3cnnc23)CC(=O)N1CCc1ccccc1", "inhibition": "4% (inactive)"},
      {"molecule": "O=C(Nc1ccc2c(c1)OCO2)c1ccc(Br)c(S(=O)(=O)N2CCCC2)c1", "inhibition": "1% (inactive)"},
      {"molecule": "N#CC1=C(N)N(c2ccc(Oc3ccccc3)cc2)C(=O)C1", "inhibition": "2% (inactive)"},
      {"molecule": "COc1ccc(CCNC(=O)CN(c2ccccc2OC)S(C)(=O)=O)cc1", "inhibition": "0% (inactive)"},
      {"molecule": "Cc1cccc(NC(=O)CC2CCC2)c1", "inhibition": "0% (inactive)"},
      {"molecule": "Nc1c(C2=NCCO2)nnn1Cc1ccccc1", "inhibition": "0% (inactive)"},
      {"molecule": "COC(=O)C1=C(C)NC(C)=C(C(=O)OC)C1C(=O)OC1CCCCC1=O", "note": "(stereo not given)", "inhibition": "0% (inactive)"},
      {"molecule": "COc1ccc(-c2cc(C(F)(F)F)nc(SCCC(=O)N3CCOCC3)n2)cc1", "inhibition": "1% (inactive)"},
      {"molecule": "CC(=O)c1c(C)[nH]c(C(=O)Nc2ccc3c(c2)OCCO3)c1C", "inhibition": "3% (inactive)"},
      {"molecule": "CCCCOCCCNC(=O)COc1ccccc1", "inhibition": "1% (inactive)"},
      {"molecule": "O=C(Nc1ccc(F)cc1)c1cccc2c1C(=O)N(Cc1ccccn1)C2", "inhibition": "0% (inactive)"},
      {"molecule": "Cc1ccc(-c2nnn(CC(=O)N(CC3CCCO3)C(C(=O)NC(C)(C)C)c3ccc(F)cc3)n2)o1", "note": "(stereo not given)", "inhibition": "6% (inactive)"},
      {"molecule": "CO[C@H]1C[C@@H]2CC[C@@H](C)[C@@](O)(O2)C(=O)C(=O)N2CCCC[C@H]2C(=O)O[C@H]([C@H](C)C[C@@H]2CC[C@@H](O)[C@H](OC)C2)CC(=O)[C@H](C)C=C(C)[C@@H](O)[C@@H](OC)C(=O)[C@H](C)C[C@H](C)C=CC=CC=C1C", "inhibition": "0% (inactive)"},
      {"molecule": "Cn1c(=O)c2c(nc(CN3CCOCC3)n2CC(O)CO)n(C)c1=O", "note": "(stereo not given)", "inhibition": "8% (inactive)"},
      {"molecule": "CCOC(=O)CC(C#N)c1cn(C)c2ccccc12", "note": "(stereo not given)", "inhibition": "4% (inactive)"},
      {"molecule": "CC(=O)c1coc2ccc(OCC(=O)O)cc12", "inhibition": "0% (inactive)"},
      {"molecule": "CCOC(=O)c1ccc(NC(=O)N2CCN(Cc3cccc(F)c3)CC2)cc1", "inhibition": "0% (inactive)"},
      {"molecule": "C=CCn1c(=O)c2ccccc2n2c(SCC(=O)Nc3cc(C)on3)nnc12", "inhibition": "0% (inactive)"},
      {"molecule": "COc1ccccc1N1CC(C(=O)Nc2cccc(C(=O)O)c2)CC1=O", "note": "(stereo not given)", "inhibition": "0% (inactive)"},
      {"molecule": "O=C(O)CCn1[nH]c(=O)ccc1=O", "inhibition": "0% (inactive)"},
      {"molecule": "Cc1sc2ncnc(OCC(=O)N3CCN(S(=O)(=O)c4ccccc4)CC3)c2c1C", "inhibition": "0% (inactive)"},
      {"molecule": "Cc1cn2c(-c3ccncc3)nnc2s1", "inhibition": "0% (inactive)"},
      {"molecule": "COc1cc(C2c3c(oc4ccccc4c3=O)C(=O)N2c2ccc(C)cn2)ccc1O", "note": "(stereo not given)", "inhibition": "0% (inactive)"},
      {"molecule": "O=C(NCCCN1CCOCC1)c1cc(-c2ccc(Cl)cc2)on1", "inhibition": "4% (inactive)"},
      {"molecule": "CCS(=O)(=O)N1CCC(C(=O)NC2CCCCCCC2)CC1", "inhibition": "1% (inactive)"},
      {"molecule": "COc1cc(C(=O)Nc2ccc3c(c2)C(=O)N(CCC(=O)O)C3=O)cc(OC)c1OC", "inhibition": "0% (inactive)"},
      {"molecule": "CCCn1c(=O)[nH]c(=O)c2[nH]cnc21", "inhibition": "0% (inactive)"},
      {"molecule": "S=c1[nH]c2ccc(Cl)cc2[nH]1", "inhibition": "9% (inactive)"},
      {"molecule": "Cc1cccc(-n2ncc3c(N4CCC5(CC4)OCCO5)ncnc32)c1", "inhibition": "7% (inactive)"},
      {"molecule": "O=C(CN(Cc1ccco1)C(=O)CNS(=O)(=O)c1ccc(F)cc1)NCCc1ccccc1", "inhibition": "3% (inactive)"}
    ]}
  ]
}
